Laboratory results published in PubChem BioAssay (Tox21).
“And” between values parts separate entries of the source, which are not always exact repeats. Identical values can stand only once. Records with an inconclusive call do not appear. A structure can be active in one record and inactive in another. The source made the active and inactive calls. Unless noted, the call rests on the fitted dose curve; in most records, active means well fitted curve in the direction sought with a large enough effect in the repeat runs; inconclusive means weak or mixed curves; inactive means no such curve, though single readings can be large; an effect the other way counts as inactive or inconclusive.

Tests used:
[1] = qHTS assay to identify small molecule agonists of the peroxisome proliferator-activated receptor delta (PPARd) signaling pathway - cell viability counter screen (AID 743211); further: nearly all actives have a fitted effect of over 55% in size; further: potency means the concentration at half of the fitted maximal effect
In short: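 Read-out: CellTiter-Glo luminescence, 30 min RT, measured in the same wells as the beta-lactamase reporter. Cells: GeneBLAzer PPAR delta UAS-bla HEK293H, 3000 cells/well, compound exposure 17 h at 37C.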

[2] = biological target: Peroxisome proliferator-activated receptor delta (Homo sapiens) (UniProt Q03181); experiment: qHTS assay to identify small molecule agonists of the peroxisome proliferator-activated receptor delta (PPARd) signaling pathway (AID 743212; calls by dose curve)
In short: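 Quantitative high-throughput agonist screen in a HEK293H beta-lactamase reporter line under UAS control. Compounds in DMSO, at 37 C. Fluorescence read after 2 h with FRET substrate at room temperature.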

[3] = qHTS assay to identify small molecule antagonists of the peroxisome proliferator-activated receptor delta (PPARd) signaling pathway - cell viability counter screen (AID 743213); further: nearly all actives have a fitted effect of over 50% in size; further: potency means the concentration at half of the fitted maximal effect
In short: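 PPARd-bla HEK293H cells were treated with compounds plus agonist L165041 (300 nM final) for 17 h at 37 C. Viability was then read in the same wells by CellTiter-Glo luminescence after 30 min at room temperature.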

[4] = biological target: Peroxisome proliferator-activated receptor delta (Homo sapiens) (UniProt Q03181); experiment: qHTS assay to identify small molecule antagonists of the peroxisome proliferator-activated receptor delta (PPARd) signaling pathway (AID 743215; active means well fitted inhibition curve with a large enough effect in the signal ratio in the repeat runs, not every such curve was filed as active; the % refers to the signal ratio;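 further: cells stimulated with agonist L165041 at 300 nM final during compound exposure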; further: potency means the concentration at half of the fitted maximal effect)
In short: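 PPARd-bla HEK293H cells (UAS-bla reporter) preincubated 5 h, then given compound plus 300 nM final L165041 agonist for 17 h at 37 C. Beta-lactamase activity read by LiveBLAzer B/G FRET substrate fluorescence after 2 h at room temperature.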

[5] = qHTS assay to identify small molecule agonists of the farnesoid-X-receptor (FXR) signaling pathway - cell viability counter screen (AID 743218); further: nearly all actives have a fitted effect of over 45% in size
In short: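 FXR-UAS-bla HEK 293T cells exposed to compounds for 16 h at 37C. Cytotoxicity read in the same wells by CellTiter-Glo luminescence after 30 min at room temperature, following the beta-lactamase FRET read.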

[6] = qHTS assay to identify small molecule antagonists of the farnesoid-X-receptor (FXR) signaling pathway - cell viability counter screen (AID 743221; active means well fitted cell-killing curve with a large enough effect in the repeat runs, not every such curve was filed as active; further: nearly all actives have a fitted effect of over 50% in size; further: potency means the concentration at half of the fitted maximal effect)
In short: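 HEK 293T FXR-bla cells, 5 h pre-incubation; compound + CDCA 50 uM final, 16 h, 37 C; beta-lactamase FRET read first, then CellTiter-Glo luminescence, 30 min RT.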

[7] = biological target: Vitamin D3 receptor (Homo sapiens) (UniProt P11473); experiment: qHTS assay to identify small molecule agonists of the vitamin D receptor (VDR) signaling pathway (AID 743222; calls by dose curve)
In short: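 VDR-bla cells plated 4 h at 37 C, then exposed to compounds for 16 h at 37 C. Beta-lactamase reporter activity measured by fluorescence after 2 h room-temperature loading with LiveBLAzer B/G FRET substrate.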

[8] = biological target: Vitamin D3 receptor (Homo sapiens) (UniProt P11473); experiment: qHTS assay to identify small molecule antagonists of the vitamin D receptor (VDR) signaling pathway (AID 743223; active means well fitted inhibition curve with a large enough effect in the signal ratio in the repeat runs, not every such curve was filed as active; the % refers to the signal ratio; further: potency means the concentration at half of the fitted maximal effect)
In short: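 Beta-lactamase reporter read-out: FRET substrate fluorescence after 2 h at room temperature, following 16 h exposure of VDR-bla cells to test compound plus 3 nM (final) 1alpha,25-dihydroxyvitamin D3 agonist at 37C.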

[9] = biological target: Bile acid receptor (Homo sapiens) (UniProt Q96RI1); experiment: qHTS assay to identify small molecule antagonists of the farnesoid-X-receptor (FXR) signaling pathway (AID 743217; active means well fitted inhibition curve with a large enough effect in the signal ratio in the repeat runs, not every such curve was filed as active; the % refers to the signal ratio)
In short: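 FXR-UAS-bla HEK 293T cells (beta-lactamase reporter) given compound plus chenodeoxycholic acid (50 uM final), 16 h at 37C. LiveBLAzer B/G FRET substrate added for 2 h at room temperature; fluorescence read.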

[10] = biological target: Bile acid receptor (Homo sapiens) (UniProt Q96RI1); experiment: qHTS assay to identify small molecule agonists of the farnesoid-X-receptor (FXR) signaling pathway (AID 743220; active means well fitted activation curve with a large enough effect in the signal ratio in the repeat runs, not every such curve was filed as active; the % refers to the signal ratio)
In short: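 Beta-lactamase reporter under UAS control in GeneBLAzer FXR HEK 293T cells (5000/well) measured with LiveBLAzer FRET substrate after 2 h at room temperature. Compound exposure lasted 16 h at 37C.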

Measured: Potency

Chain of Vitamin D3 receptor (Homo sapiens) (P11473 whole entry, looked up): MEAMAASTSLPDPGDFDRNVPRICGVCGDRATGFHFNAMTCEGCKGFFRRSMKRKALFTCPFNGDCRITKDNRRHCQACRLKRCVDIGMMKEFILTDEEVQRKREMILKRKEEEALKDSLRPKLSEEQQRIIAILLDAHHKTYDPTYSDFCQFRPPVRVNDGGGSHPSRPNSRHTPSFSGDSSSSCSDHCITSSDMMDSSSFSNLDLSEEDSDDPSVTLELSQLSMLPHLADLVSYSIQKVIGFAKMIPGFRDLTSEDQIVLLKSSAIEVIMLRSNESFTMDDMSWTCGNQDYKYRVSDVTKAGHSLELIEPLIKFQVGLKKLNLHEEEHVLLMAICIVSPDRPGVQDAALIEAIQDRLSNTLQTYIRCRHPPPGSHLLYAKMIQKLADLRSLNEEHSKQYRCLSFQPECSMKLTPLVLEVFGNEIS
Chain of Peroxisome proliferator-activated receptor delta (Homo sapiens) (Q03181 whole entry, looked up): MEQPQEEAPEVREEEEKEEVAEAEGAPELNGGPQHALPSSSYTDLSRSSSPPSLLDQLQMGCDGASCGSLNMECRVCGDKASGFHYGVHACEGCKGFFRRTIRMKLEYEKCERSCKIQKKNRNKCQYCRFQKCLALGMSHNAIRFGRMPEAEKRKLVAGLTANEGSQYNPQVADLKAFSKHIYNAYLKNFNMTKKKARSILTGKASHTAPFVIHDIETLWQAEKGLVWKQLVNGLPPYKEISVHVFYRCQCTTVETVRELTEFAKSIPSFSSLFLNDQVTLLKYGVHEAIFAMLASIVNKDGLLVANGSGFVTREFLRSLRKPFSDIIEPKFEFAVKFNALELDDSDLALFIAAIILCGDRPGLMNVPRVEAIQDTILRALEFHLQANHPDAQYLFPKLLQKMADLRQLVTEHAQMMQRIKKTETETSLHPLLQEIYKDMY
Chain of Bile acid receptor (Homo sapiens) (Q96RI1 whole entry, looked up): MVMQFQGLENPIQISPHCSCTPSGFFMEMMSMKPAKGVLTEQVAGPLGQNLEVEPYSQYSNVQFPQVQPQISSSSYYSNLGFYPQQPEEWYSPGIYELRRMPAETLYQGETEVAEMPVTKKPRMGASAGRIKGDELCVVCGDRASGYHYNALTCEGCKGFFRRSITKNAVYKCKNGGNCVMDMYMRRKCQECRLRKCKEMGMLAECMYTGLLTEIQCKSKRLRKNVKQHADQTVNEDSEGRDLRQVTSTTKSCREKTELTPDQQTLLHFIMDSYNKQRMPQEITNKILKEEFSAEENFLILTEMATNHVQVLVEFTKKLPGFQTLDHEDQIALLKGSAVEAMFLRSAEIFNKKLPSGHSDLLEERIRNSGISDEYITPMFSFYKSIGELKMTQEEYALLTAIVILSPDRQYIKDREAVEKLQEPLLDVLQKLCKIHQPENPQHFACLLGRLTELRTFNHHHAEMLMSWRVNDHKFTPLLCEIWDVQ

NNCCc1ccccc1
not listed: [9] | [10]
inactive: all other assays above

CCC[C@H](N[C@@H](C)C(=O)N1[C@H](C(=O)O)C[C@@H]2CCCC[C@@H]21)C(=O)OCC
not listed: [4] | [7]
inactive: all other assays above

Oc1ccc(Cl)cc1Cc1cc(Cl)ccc1O
active: [1] 44.4 µM and 30.9 µM and 29.8 µM | [3] 25 µM
55.9 µM (active) and inactive: [4]
inactive: [2] | [10] | [6] | [7]

C/C=C/c1ccc(OCC)c(O)c1
not listed: [9] | [10]
inactive: all other assays above

OCCOCCN1CCN(C(c2ccccc2)c2ccc(Cl)cc2)CC1 (stereo unspecified)
active: [3] 43.1 µM
not listed: [9] | [10]
inactive: all other assays above

[Cl][In]([Cl])[Cl]
inactive: [1] | [2] | [3] | [4] | [6] | [7]

C1COC(NC(C2CC2)C2CC2)=N1
inactive: [1] | [2] | [3] | [4] | [6] | [8]

C#CC(C)(CC)OC(=O)c1ccccc1C(=O)O (stereo unspecified)
not listed: [5] | [9] | [10]
inactive: all other assays above

C[N+]1([O-])CCOCC1
not listed: [9] | [10]
inactive: all other assays above

CC(C)CCCCCCc1ccc(O)cc1
active: [1] 35.3 µM | [3] 39.6 µM and 43.6 µM | [6] 22.3 µM and 49 µM | [8] 22.3 µM and 43.6 µM
inactive: [2] | [4] | [7]

CC1=C(C=O)C(C)(C)CC=C1
inactive: [1] | [2] | [3] | [5] | [6] | [7]

CC[C@@H](N)CO
not listed: [5] | [9] | [10]
inactive: all other assays above

Cc1ccc(-c2cc(C(F)(F)F)nn2-c2ccc(S(N)(=O)=O)cc2)cc1
active: [1] 54.9 µM
inactive: [2] | [3] | [5] | [6]
